Results from article PMC7862700, “An all-to-all approach to the identification of sequence-specific readers for epigenetic DNA modifications on cytosine”.

What was measured:
Assay in all cases: DAPPL (digital affinity profiling via proximity ligation, sequencing); 10 mM Tris-HCl pH 7.5, 50 mM NaCl, 1 mM DTT, 4% glycerol, room temperature, 30 min; GST-TFs on glutathione beads, 16-mer random dsDNA library, 0.1% formaldehyde crosslink after washing; high values mean tight binding
FLI1 = biological target: T1, FLI1 (Homo sapiens, UniProt Q01543 1-452); details: protein: recombinant; tags: N-terminal GST; dsDNA, one strand shown
T1 sequence: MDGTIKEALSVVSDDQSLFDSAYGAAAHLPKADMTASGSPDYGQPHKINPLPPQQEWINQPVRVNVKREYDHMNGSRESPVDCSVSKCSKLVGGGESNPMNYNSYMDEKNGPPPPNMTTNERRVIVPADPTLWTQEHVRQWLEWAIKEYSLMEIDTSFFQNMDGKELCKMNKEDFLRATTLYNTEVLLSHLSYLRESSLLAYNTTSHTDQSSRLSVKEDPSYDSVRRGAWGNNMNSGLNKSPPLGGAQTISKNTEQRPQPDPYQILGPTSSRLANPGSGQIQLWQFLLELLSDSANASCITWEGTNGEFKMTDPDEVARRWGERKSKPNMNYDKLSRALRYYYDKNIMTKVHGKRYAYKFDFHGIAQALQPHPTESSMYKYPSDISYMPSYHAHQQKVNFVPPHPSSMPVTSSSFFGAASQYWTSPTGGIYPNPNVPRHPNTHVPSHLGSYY
In short: (§1)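 GST fusions of human transcription factors were expressed in yeast and captured with glutathione beads. Once given DNA barcodes and pooled alongside a tag-only sample, they were incubated for 30 min at room temperature with 200 nmole of a random double-stranded 16-mer DNA library in Tris/NaCl/DTT/glycerol buffer, then washed, crosslinked (0.1% formaldehyde), proximity-ligated, PCR-amplified and sequenced on an Illumina NextSeq500. The binding signal of each hexamer is its read frequency for a factor divided by its frequency for the tag-only sample.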

ELK1 = biological target: T2, ELK1 (Homo sapiens, UniProt P19419 1-428); details: protein: recombinant; tags: N-terminal GST; dsDNA, one strand shown
T2 sequence: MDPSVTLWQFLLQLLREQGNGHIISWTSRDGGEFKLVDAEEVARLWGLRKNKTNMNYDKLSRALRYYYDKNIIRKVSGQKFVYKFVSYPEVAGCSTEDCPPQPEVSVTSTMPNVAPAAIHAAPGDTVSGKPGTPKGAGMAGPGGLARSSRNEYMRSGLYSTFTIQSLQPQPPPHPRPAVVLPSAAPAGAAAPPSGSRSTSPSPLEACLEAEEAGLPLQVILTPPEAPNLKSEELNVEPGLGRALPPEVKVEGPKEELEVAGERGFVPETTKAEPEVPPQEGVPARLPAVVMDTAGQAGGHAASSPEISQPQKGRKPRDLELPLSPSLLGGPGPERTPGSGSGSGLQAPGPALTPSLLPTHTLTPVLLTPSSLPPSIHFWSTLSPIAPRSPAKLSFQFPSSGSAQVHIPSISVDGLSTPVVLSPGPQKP
In short: as §1

GABPA = biological target: T3, GABPA (Homo sapiens, UniProt Q06546 1-454); details: protein: recombinant; tags: N-terminal GST; dsDNA, one strand shown
T3 sequence: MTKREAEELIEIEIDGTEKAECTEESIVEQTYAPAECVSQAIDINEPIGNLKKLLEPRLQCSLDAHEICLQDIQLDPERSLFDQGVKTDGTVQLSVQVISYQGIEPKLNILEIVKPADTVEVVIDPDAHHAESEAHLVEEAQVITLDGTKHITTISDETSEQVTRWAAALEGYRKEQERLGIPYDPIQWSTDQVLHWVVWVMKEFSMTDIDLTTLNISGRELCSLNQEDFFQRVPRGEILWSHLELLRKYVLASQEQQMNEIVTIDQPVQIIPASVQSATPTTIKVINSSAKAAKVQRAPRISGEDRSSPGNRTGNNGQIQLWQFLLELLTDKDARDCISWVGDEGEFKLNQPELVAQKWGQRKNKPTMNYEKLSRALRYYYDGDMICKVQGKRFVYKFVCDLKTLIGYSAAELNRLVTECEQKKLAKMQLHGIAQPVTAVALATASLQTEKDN
In short: as §1

ERG = biological target: T4, ERG (Homo sapiens, UniProt P11308 1-479); details: protein: recombinant; tags: N-terminal GST; dsDNA, one strand shown
T4 sequence: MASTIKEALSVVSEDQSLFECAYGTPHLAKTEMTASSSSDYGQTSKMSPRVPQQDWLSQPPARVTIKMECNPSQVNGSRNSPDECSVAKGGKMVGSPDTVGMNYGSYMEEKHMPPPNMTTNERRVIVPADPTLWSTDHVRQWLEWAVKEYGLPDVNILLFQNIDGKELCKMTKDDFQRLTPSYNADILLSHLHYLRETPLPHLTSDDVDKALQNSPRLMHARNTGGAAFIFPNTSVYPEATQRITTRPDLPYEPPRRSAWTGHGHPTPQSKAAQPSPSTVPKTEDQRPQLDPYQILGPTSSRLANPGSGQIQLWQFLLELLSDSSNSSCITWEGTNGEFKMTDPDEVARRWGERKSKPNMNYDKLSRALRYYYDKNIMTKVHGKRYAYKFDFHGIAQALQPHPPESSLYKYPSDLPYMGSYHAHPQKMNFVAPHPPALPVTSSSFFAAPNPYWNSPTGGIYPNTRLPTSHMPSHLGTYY
In short: as §1

ELF1 = ELF1 (Homo sapiens, UniProt P32519 1-619); details: protein: recombinant; tags: N-terminal GST; dsDNA, one strand shown
Chain of ELF1 (P32519 whole entry): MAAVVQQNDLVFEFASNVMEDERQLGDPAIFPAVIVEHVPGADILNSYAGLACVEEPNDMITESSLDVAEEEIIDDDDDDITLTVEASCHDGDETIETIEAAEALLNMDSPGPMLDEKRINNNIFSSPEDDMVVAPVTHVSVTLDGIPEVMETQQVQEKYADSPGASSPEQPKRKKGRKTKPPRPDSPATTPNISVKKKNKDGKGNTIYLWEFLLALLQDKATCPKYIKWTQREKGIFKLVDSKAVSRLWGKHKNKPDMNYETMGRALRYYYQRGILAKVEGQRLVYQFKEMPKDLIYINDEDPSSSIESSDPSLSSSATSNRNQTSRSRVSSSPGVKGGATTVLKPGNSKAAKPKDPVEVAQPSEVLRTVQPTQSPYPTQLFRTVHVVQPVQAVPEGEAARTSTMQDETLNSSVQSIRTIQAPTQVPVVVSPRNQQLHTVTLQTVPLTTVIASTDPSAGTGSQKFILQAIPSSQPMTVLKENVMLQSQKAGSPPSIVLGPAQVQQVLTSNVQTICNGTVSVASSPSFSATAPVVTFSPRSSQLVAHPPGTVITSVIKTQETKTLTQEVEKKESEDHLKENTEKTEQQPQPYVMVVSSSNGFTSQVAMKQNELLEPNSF
In short: as §1

EHF = biological target: T5, EHF (Homo sapiens, UniProt Q9NZC4 1-300); details: protein: recombinant; tags: N-terminal GST; dsDNA, one strand shown
T5 sequence: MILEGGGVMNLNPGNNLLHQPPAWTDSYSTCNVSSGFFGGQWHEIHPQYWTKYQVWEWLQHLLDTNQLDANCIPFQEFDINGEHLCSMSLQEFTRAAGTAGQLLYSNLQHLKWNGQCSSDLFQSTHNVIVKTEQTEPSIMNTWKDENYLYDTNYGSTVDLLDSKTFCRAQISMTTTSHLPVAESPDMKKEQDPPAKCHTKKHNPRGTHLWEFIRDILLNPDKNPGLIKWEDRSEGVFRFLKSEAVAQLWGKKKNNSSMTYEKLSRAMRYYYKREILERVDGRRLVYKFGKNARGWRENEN
In short: as §1

SPI1 = SPI1 (Homo sapiens, UniProt P17947 1-270); details: protein: recombinant; tags: N-terminal GST; dsDNA, one strand shown
In short: as §1

SPIB = SPIB (Homo sapiens, UniProt Q01892 1-262); details: protein: recombinant; tags: N-terminal GST; dsDNA, one strand shown
Chain of SPIB (Q01892 whole entry): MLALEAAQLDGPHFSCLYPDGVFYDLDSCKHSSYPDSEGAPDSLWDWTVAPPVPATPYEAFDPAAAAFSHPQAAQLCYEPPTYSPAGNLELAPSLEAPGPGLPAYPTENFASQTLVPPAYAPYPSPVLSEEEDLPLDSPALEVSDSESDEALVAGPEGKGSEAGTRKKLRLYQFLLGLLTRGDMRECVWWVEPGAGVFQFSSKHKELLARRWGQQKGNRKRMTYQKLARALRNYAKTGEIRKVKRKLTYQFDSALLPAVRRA
In short: as §1

ELK3 = biological target: T6, ELK3 (Homo sapiens, UniProt P41970 1-407); details: protein: recombinant; tags: N-terminal GST; dsDNA, one strand shown
T6 sequence: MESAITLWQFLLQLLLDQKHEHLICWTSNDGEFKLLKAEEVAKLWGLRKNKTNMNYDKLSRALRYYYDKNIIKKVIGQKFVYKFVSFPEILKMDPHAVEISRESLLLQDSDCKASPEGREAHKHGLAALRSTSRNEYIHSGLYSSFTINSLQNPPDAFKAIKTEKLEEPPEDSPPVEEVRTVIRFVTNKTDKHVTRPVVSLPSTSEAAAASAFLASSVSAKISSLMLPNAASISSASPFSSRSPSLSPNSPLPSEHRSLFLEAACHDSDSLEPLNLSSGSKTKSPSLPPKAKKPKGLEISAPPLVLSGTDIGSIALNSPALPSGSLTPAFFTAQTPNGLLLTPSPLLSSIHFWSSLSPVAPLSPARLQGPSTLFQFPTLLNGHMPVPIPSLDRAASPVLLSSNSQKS
In short: as §1

FEV = biological target: T7, FEV (Homo sapiens, UniProt Q99581 1-238); details: protein: recombinant; tags: N-terminal GST; dsDNA, one strand shown
T7 sequence: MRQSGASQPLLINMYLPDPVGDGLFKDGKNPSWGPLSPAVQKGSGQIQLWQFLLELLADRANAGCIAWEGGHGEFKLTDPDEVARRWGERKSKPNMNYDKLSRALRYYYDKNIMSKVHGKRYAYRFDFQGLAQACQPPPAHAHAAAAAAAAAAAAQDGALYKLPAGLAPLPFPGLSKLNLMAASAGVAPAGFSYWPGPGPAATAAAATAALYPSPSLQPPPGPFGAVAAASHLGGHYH
In short: as §1

ETV5 = ETV5 (Homo sapiens, UniProt P41161 1-510); details: protein: recombinant; tags: N-terminal GST; dsDNA, one strand shown
Chain of ETV5 (P41161 whole entry): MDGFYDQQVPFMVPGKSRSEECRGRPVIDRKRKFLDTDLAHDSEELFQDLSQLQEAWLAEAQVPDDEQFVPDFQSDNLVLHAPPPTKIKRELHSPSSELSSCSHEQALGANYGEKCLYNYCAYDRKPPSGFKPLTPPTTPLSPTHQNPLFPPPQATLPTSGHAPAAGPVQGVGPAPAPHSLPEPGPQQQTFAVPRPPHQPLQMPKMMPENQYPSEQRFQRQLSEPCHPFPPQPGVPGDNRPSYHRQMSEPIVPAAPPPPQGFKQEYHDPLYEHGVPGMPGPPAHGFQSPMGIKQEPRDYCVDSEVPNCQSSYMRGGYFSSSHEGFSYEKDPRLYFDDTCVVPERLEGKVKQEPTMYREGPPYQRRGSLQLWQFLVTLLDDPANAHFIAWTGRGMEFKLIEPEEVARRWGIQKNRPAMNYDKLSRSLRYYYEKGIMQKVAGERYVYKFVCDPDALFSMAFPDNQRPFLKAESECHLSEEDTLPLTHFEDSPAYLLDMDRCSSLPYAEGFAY
In short: as §1

HSF1 = HSF1 (Homo sapiens, UniProt Q00613 1-529); details: protein: recombinant; tags: N-terminal GST; chain copies: 3; dsDNA, one strand shown
Chain of HSF1 (Q00613 whole entry): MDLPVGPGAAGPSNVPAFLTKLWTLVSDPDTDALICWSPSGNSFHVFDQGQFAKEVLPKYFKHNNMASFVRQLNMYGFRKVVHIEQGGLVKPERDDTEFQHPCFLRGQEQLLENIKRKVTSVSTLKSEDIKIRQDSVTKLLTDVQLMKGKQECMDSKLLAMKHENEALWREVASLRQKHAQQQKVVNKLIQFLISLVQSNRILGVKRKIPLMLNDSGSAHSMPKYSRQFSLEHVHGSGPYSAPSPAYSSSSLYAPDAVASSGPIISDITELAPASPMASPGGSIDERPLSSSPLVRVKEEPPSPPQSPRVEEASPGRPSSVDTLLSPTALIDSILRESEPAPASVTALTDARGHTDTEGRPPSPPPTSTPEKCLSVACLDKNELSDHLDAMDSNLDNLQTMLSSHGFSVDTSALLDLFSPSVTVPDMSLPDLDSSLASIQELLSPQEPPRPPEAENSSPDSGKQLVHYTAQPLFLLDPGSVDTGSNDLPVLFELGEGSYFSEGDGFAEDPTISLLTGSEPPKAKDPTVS
In short: as §1

SPIC = biological target: T8, SPIC (Homo sapiens, UniProt Q8N5J4 1-248); details: protein: recombinant; tags: N-terminal GST; dsDNA, one strand shown
T8 sequence: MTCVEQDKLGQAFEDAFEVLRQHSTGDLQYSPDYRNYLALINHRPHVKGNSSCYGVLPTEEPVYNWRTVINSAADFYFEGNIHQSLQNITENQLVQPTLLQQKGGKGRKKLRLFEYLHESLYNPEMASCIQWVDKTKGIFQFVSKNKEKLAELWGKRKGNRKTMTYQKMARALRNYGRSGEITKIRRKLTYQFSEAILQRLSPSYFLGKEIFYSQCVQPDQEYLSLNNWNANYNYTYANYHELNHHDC
In short: as §1

ELF4 = ELF4 (Homo sapiens, UniProt Q99607 1-663); details: protein: recombinant; tags: N-terminal GST; dsDNA, one strand shown
Chain of ELF4 (Q99607 whole entry): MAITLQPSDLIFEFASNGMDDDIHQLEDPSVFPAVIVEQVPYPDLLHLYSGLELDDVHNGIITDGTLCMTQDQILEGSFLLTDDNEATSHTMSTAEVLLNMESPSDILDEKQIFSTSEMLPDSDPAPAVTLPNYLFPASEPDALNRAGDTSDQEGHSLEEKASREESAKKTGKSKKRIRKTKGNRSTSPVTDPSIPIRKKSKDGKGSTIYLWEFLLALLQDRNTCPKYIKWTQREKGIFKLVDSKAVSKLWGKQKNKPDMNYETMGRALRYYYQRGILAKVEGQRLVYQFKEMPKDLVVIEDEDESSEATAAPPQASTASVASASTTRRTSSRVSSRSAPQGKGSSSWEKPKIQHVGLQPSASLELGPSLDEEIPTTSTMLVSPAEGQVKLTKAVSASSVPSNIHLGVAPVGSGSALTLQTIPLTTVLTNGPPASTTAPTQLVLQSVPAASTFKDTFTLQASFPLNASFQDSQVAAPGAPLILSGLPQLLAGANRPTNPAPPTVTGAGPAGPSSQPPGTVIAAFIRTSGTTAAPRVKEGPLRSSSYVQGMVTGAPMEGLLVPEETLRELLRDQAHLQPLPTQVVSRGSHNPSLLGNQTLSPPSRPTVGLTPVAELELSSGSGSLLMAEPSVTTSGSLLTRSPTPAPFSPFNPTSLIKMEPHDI
In short: as §1

ELK4 = biological target: T9, ELK4 (Homo sapiens, UniProt P28324-2 1-405); details: protein: recombinant; tags: N-terminal GST; dsDNA, one strand shown
T9 sequence: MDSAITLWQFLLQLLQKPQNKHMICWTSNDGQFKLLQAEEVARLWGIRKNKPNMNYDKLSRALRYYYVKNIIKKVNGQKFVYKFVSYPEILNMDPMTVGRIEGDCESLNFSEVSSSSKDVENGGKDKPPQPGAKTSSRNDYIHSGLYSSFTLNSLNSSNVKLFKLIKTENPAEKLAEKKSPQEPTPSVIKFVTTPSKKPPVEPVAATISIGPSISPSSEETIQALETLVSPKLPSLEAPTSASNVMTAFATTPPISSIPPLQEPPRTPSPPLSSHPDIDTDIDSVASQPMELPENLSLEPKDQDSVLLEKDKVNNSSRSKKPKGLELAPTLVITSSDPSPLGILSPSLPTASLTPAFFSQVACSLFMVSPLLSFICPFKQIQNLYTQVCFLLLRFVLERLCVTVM
In short: as §1

ETV2 = biological target: T10, ETV2 (Homo sapiens, UniProt O00321 1-342); details: protein: recombinant; tags: N-terminal GST; dsDNA, one strand shown
T10 sequence: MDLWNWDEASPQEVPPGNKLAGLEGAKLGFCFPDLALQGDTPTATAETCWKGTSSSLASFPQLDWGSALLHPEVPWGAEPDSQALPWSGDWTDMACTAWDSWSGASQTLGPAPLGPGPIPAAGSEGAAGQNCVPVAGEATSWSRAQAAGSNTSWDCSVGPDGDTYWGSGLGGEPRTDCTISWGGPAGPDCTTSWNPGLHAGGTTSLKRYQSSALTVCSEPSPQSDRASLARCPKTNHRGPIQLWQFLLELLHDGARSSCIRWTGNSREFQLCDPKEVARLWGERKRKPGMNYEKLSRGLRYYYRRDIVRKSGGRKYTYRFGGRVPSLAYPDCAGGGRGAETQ
In short: as §1

ELF3 = biological target: T11, ELF3 (Homo sapiens, UniProt P78545 1-371); details: protein: recombinant; tags: N-terminal GST; dsDNA, one strand shown
T11 sequence: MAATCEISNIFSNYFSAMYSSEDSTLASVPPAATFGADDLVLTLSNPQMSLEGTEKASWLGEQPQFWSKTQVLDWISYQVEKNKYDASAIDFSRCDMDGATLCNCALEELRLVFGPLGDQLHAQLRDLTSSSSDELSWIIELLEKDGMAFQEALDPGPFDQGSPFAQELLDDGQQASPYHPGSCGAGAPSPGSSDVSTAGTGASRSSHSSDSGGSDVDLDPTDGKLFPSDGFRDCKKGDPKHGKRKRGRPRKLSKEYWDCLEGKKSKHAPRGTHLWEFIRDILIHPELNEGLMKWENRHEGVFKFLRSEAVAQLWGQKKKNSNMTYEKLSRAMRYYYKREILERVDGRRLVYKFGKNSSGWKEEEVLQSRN
In short: as §1

CRX = CRX (Homo sapiens, UniProt O43186 1-299); details: protein: recombinant; tags: N-terminal GST; dsDNA, one strand shown
Chain of CRX (O43186 whole entry): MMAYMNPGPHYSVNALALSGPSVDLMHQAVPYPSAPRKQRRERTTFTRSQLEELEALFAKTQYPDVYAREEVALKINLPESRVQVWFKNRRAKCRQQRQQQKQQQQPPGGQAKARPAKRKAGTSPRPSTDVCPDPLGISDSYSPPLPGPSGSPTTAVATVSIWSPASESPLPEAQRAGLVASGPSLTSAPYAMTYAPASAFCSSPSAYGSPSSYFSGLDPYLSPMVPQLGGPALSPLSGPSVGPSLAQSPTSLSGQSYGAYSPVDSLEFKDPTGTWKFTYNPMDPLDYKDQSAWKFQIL
In short: as §1

ETV1 = ETV1 (Homo sapiens, UniProt P50549 1-477); details: protein: recombinant; tags: N-terminal GST; dsDNA, one strand shown
Chain of ETV1 (P50549 whole entry): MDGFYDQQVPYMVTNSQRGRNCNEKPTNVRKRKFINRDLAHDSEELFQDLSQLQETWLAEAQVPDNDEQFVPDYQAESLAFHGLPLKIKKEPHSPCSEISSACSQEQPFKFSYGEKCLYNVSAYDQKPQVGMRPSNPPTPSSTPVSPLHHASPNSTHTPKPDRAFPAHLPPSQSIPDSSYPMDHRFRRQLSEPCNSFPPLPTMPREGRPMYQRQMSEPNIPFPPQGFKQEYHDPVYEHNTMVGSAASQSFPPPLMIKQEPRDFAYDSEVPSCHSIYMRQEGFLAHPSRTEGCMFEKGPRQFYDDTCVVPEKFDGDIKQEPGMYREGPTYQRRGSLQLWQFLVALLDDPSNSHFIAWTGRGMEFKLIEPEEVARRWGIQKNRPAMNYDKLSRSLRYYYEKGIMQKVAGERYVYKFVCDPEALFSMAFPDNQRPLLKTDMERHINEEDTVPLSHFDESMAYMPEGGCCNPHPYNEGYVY
In short: as §1

## AAGCTA
FLI1
  binding signal: 1.16 fold enrichment (6-mer frequency, TF over GST control)
ELK1
  binding signal: 1.13 fold enrichment (6-mer frequency, TF over GST control)
GABPA
  binding signal: 1.08 fold enrichment (6-mer frequency, TF over GST control)
ERG
  binding signal: 1.13 fold enrichment (6-mer frequency, TF over GST control)
ELF1
  binding signal: 1.11 fold enrichment (6-mer frequency, TF over GST control)
EHF
  binding signal: 1.19 fold enrichment (6-mer frequency, TF over GST control)
SPI1
  binding signal: 1.04 fold enrichment (6-mer frequency, TF over GST control)
SPIB
  binding signal: 1.2 fold enrichment (6-mer frequency, TF over GST control)
ELK3
  binding signal: 1.21 fold enrichment (6-mer frequency, TF over GST control)
FEV
  binding signal: 1.13 fold enrichment (6-mer frequency, TF over GST control)
ETV5
  binding signal: 1.17 fold enrichment (6-mer frequency, TF over GST control)
HSF1
  binding signal: 1.29 fold enrichment (6-mer frequency, TF over GST control)
SPIC
  binding signal: 1.13 fold enrichment (6-mer frequency, TF over GST control)
ELF4
  binding signal: 1.2 fold enrichment (6-mer frequency, TF over GST control)
ELK4
  binding signal: 1.17 fold enrichment (6-mer frequency, TF over GST control)
ETV2
  binding signal: 1.12 fold enrichment (6-mer frequency, TF over GST control)
ELF3
  binding signal: 1.2 fold enrichment (6-mer frequency, TF over GST control)
CRX
  binding signal: 1.58 fold enrichment (6-mer frequency, TF over GST control)
ETV1
  binding signal: 1.17 fold enrichment (6-mer frequency, TF over GST control)
